PubChem BioAssay (Tox21)
Values joined by “and” are separate entries in the source; they are usually repeats but may differ in a detail not shown here. Equal values may be shown once. Records with an inconclusive call do not appear. A call without a number means that no potency is given here. Active and inactive are the calls of the source. Unless noted, calls come from the whole dose curve; as a rule, active = well fitted curve in the direction sought with a large enough effect in the repeat runs; inconclusive = weak or mixed curves; inactive = no such curve, though single readings can be large; an effect the other way counts as inactive or inconclusive.

Columns and labels:
[1] = qHTS assay to identify small molecule agonists of the constitutive androstane receptor (CAR) signaling pathway - cell viability counter screen (AID 1224836); note: nearly all actives have a fitted effect of over 45% in size; note: potency is the fitted concentration of half-maximal effect
Procedure, shortened: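 Compound titrations (15 concentrations) went onto HepG2-CYP2B6-hCAR cells 4 h after seeding, alongside PK11195 at a final 0.75 uM; a 23 h, 37 C/5% CO2 incubation preceded CellTiter-Fluor viability measurement.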

[2] = molecular target: Nuclear receptor subfamily 1 group I member 3 (Homo sapiens) (UniProt Q14994); test: qHTS assay to identify small molecule antagonists of the constitutive androstane receptor (CAR) signaling pathway (AID 1224838);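 note: HepG2 cells stably expressing hCAR with CYP2B6 luciferase reporter stimulated by CITCO; nearly all actives have a fitted effect of over 40% in size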; note: potency is the fitted concentration of half-maximal effect
Nuclear receptor subfamily 1 group I member 3 (Homo sapiens), sequence (Q14994 whole entry, looked up): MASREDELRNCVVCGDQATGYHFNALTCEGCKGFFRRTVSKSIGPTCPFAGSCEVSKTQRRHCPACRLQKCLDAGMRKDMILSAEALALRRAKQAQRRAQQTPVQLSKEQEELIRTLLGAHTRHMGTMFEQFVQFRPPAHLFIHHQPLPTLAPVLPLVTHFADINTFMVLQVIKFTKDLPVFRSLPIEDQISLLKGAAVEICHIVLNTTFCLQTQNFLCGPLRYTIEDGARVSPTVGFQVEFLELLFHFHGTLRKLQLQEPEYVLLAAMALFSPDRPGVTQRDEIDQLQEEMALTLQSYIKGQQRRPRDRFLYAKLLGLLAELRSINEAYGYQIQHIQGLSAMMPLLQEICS
Procedure, shortened: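 HepG2-CYP2B6-hCAR cells; 4 h pre-incubation; cpd (15 conc) + CITCO 50 nM final; 24 h, 37 C/5% CO2; ONE-Glo, luminescence.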

[3] = molecular target: Nuclear receptor subfamily 1 group I member 3 (Homo sapiens) (UniProt Q14994); test: qHTS assay to identify small molecule agonists of the constitutive androstane receptor (CAR) signaling pathway (AID 1224839); note: nearly all actives have a fitted effect of over 15% in size; note: potency is the fitted concentration of half-maximal effect
Procedure, shortened: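 In this screen, CAR-driven CYP2B6 promoter activity is measured by luminescence in HepG2-CYP2B6-hCAR cells after 24 h with test compounds and 0.75 uM PK11195 (final concentration).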

[4] = qHTS assay to identify small molecule antagonists of the estrogen related receptor signaling pathway with the pleiotropic PPARgamma coactivator (PGC) from Tox21 10K library - cell viability counter screen (AID 1224840; active = well fitted cell-killing curve with a large enough effect in the repeat runs, not every such curve was filed as active; note: nearly all actives have a fitted effect of over 40% in size; note: potency is the fitted concentration of half-maximal effect)
Procedure, shortened: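 PGC/ERR cells, 2,000/well; 6 h pre-incubation 37 C/5% CO2; cpd in DMSO via pin tool; 17.5 h 37 C; CellTiter-Fluor, 30 min; fluorescence.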

[5] = qHTS assay to identify small molecule agonists of the estrogen related receptor signaling pathway with the pleiotropic PPARgamma coactivator (PGC) from Tox21 10K library (AID 1224842); note: nearly all actives have a fitted effect of over 15% in size; note: potency is the fitted concentration of half-maximal effect
Procedure, shortened: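 PGC/ERR reporter cell line, 2,000 cells per well, incubated 6 h at 37 C before 23 nL compound in DMSO was added. After 18 h at 37 C, One-Glo luminescence read following 30 min at room temperature.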

[6] = molecular target: Thyrotropin receptor (Homo sapiens) (UniProt P16473); test: qHTS assay to identify small molecule agonists of the thyroid stimulating hormone receptor (TSHR) signaling pathway (AID 1224843; calls by dose curve; note: nearly all actives have a fitted effect of over 45% in size)
Thyrotropin receptor (Homo sapiens), sequence (P16473 whole entry, looked up): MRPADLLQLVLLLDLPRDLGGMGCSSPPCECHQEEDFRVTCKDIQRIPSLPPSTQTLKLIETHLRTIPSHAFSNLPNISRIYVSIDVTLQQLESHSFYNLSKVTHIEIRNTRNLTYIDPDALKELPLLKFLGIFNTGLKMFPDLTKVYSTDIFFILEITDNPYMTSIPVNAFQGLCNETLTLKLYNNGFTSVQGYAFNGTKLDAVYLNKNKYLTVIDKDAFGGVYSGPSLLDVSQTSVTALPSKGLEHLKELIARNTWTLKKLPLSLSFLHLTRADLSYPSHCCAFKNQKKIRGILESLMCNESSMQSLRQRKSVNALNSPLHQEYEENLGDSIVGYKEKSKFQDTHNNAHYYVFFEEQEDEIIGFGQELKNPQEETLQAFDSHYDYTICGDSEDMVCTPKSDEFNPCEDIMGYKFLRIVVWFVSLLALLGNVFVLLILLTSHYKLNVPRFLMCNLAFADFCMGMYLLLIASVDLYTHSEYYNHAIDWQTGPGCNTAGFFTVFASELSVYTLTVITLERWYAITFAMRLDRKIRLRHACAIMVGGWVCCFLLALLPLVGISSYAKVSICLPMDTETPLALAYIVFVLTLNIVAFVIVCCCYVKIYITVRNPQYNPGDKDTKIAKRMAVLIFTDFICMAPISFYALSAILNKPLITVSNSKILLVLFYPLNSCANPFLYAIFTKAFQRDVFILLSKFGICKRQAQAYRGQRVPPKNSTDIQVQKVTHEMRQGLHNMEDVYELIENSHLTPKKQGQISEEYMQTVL
Procedure, shortened: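 TSHR-HEK293 cells in agonist mode, 30 min room-temperature step, then cAMP measured by competitive HTRF (cAMP-d2 with anti-cAMP cryptate) after 1 h at room temperature. Tested at 15 concentrations in triplicate.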

[7] = molecular target: Luciferin 4-monooxygenase (Photinus pyralis) (UniProt P08659); test: qHTS assay to identify small molecule inhibitors of firefly luciferase (AID 1224835); note: nearly all actives have a fitted effect of over 25% in size; note: potency is the fitted concentration of half-maximal effect
Luciferin 4-monooxygenase (Photinus pyralis), sequence (P08659 whole entry, looked up): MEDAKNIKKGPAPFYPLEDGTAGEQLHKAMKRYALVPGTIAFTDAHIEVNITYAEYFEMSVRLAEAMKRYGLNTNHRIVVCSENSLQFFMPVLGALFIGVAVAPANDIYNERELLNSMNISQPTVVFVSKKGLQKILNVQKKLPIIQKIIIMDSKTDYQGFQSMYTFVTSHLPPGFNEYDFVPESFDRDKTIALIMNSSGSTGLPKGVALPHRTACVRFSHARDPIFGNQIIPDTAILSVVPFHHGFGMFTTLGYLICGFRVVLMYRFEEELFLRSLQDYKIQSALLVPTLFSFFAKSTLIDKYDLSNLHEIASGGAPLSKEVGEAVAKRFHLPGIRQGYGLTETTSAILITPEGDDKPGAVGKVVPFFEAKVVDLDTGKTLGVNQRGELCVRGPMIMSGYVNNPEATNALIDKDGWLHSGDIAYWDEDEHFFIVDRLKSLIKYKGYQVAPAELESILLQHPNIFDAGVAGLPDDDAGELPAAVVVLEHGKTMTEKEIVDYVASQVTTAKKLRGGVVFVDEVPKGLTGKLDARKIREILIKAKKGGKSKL
Procedure, shortened: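 Biochemical qHTS: compounds run as interplate titrations against purified firefly enzyme, with D-luciferin and ATP each at its KM concentration. Light output recorded by CCD imaging.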

[8] = qHTS assay to identify small molecule antagonists of the constitutive androstane receptor (CAR) signaling pathway - cell viability counter screen (AID 1224837); note: series mostly up to about 92 µM; nearly all actives have a fitted effect of over 45% in size
Procedure, shortened: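 HepG2-CYP2B6-hCAR cells, 2500/well, 4 hr pre-incubation; compound titration, 15 conc.; CITCO 50 nM final; 23 hr, 37 C/5% CO2; CellTiter-Fluor, fluorescence intensity.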

[9] = qHTS assay to identify small molecule antagonists of the estrogen related receptor signaling pathway with the pleiotropic PPARgamma coactivator (PGC) from Tox21 10K library (AID 1224841; call rule not given here; note: series mostly up to about 92 µM; actives are mostly falling curves and most rising ones were filed inactive; nearly all actives have a fitted effect of over 50% in size)
Procedure, shortened: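 PGC/ERR cell line, 2,000 cells/well; 6 h pre-incubation 37 C/5% CO2; compounds (DMSO) pinned in; 18 h, 37 C; One-Glo, 30 min RT; luminescence.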

Row | Structure (SMILES) | Potency [1] | Potency [2] | Potency [3] | Potency [4] | Potency [5] | Potency [6] | Potency [7] | Potency [8] | Potency [9]
1 | CCCCCCOC(=O)c1ccc(O)cc1 | inactive | inactive | 27.3 µM (active) and 54.5 µM (active) | inactive | 30.7 µM (active) and 9.69 µM (active) | inactive | – | – | –
2 | CCCCCCCCCCCC(=O)NCCCN(C)C | 61.1 µM (active) | – | inactive | 61.1 µM (active) | – | – | inactive | – | –
3 | CCOC(=O)c1nc(C(Cl)(Cl)Cl)n(-c2ccc(Cl)cc2Cl)n1 | – | – | inactive | – | inactive | – | inactive | – | –
4 | Cc1cc(O)c2ccccc2c1O | – | 16.8 µM (active) | inactive | inactive | inactive | inactive | inactive | – | –
5 | O=C(Oc1ccccc1)c1ccccc1C(=O)Oc1ccccc1 | inactive | inactive | inactive | – | – | – | – | inactive | –
6 | COc1ccc(-c2ccc3cc(C(=O)O)ccc3c2)cc1C12CC3CC(CC(C3)C1)C2 | inactive | – | inactive | inactive | inactive | inactive | inactive | – | –
7 | Cc1oc(-c2ccccc2)nc1CCC(=O)c1ccc(CC2SC(=O)NC2=O)cc1 (configuration not stated) | – | inactive | inactive | inactive | inactive | inactive | inactive | – | inactive
8 | O=C(Oc1cccc2cccnc12)c1ccccc1 | – | 0.001 µM (active) | inactive | – | inactive | – | – | – | –
9 | O=C(Nc1cccc(C(F)(F)F)c1)c1cc(Br)cc(Br)c1O | – | 15.4 µM (active) | inactive | 6.86 µM (active) | – | – | 3.99 µM (active) | – | –
10 | Nc1ccc2cc(S(=O)(=O)O)cc(O)c2c1N=Nc1ccccc1C(F)(F)F | – | inactive | inactive | inactive | inactive | – | 63.3 µM (active) | – | –
11 | COc1cccc(N)c1 | inactive | inactive | inactive | inactive | – | inactive | – | inactive | –
12 | Cc1cc(=O)oc2cc(N(C)C)ccc12 | – | inactive | 61.1 µM (active) | – | inactive | inactive | – | – | inactive
13 | Nc1nc2ccccc2n1Cc1ccc(F)cc1 | – | – | 15 µM (active) | inactive | inactive | inactive | – | – | –
14 | O=C1CCCc2c1cc1ccc3cccc4ccc2c1c34 | inactive | – | – | inactive | – | inactive | 11.4 µM (active) | – | –
